The record followed here is paper PMC10726135, “HNF4α isoforms regulate the circadian balance between carbohydrate and lipid metabolism in the liver”.

Over roughly 18,000 sequences, “log2 normalized intensity” has its median near 0.39; the highest 2% begin near 6.6. The sample as a whole holds a higher share of the highest values than the screen did.

The target in the assay is T1, HNF4alpha2 (COS-7 nuclear extract) (Homo sapiens, UniProt P41235 1-474).
T1 sequence: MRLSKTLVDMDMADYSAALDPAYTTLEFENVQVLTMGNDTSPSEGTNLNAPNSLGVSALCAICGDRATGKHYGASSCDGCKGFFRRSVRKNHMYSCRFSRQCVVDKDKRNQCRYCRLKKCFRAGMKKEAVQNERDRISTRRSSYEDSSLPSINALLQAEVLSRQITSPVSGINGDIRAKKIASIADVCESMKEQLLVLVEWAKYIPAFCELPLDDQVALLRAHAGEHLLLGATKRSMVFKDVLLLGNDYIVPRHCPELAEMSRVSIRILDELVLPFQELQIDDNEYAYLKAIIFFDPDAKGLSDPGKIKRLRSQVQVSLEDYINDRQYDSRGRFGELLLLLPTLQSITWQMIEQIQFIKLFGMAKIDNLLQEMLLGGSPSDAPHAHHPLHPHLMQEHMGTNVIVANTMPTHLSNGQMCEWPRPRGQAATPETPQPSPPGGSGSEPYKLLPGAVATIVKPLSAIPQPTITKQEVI
As to the kind of experiment: protein-binding microarray; COS-7 nuclear extract on double-stranded Agilent 4x180k PBM; binding buffer, salt, pH and temperature not given in the material; high values mean tight binding. The note with it: chain copies: 2; label: 3' end of strand 1 on the slide; dsDNA, one strand shown. The gist of the method: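 The binding signal is Agilent software's gProcessedSignal after background correction and normalization. Arrays were a custom Agilent SurePrint G3 4x180k design of double-stranded ~60-nt oligonucleotides with ~44,000 test sequences in quadruplicate, probed with nuclear extracts of COS-7 cells transiently expressing a human HNF4α isoform. Scans were made at 2-µm resolution on an Agilent G2565CA scanner.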
Take “CAGGGTGGGGTCTCGCTGCTTCGGCCTTTGGCCTAGGGAGATTAGAGTATCGGTCGA”: the binding signal came to 1.33 log2 normalized intensity.

With “CTCCAAACATCTTTGGTATGGACTGATATTGCCTAGGGAGATTAGAGTATCGGTCGA”, the binding signal came out at 1.5 log2 normalized intensity.

Regarding “ATCAGTGTACCTGTCCCTACTCAATTATCAGCCTAGGGAGATTAGAGTATCGGTCGA”, the binding signal is -0.287 log2 normalized intensity.

As for “TGCACAACGACCCTTGCTCTGTTTTCTGACGCCTAGGGAGATTAGAGTATCGGTCGA”, the binding signal was found to be 1.89 log2 normalized intensity.

On to “GAGCAGCACTTTTGGAGTTTGACCTGGAGCGCCTAGGGAGATTAGAGTATCGGTCGA”, for which the binding signal was 5.38 log2 normalized intensity.

For the sequence “CAGTCTAGAATCTGCAGCCCCTTTTGGAATGCCTAGGGAGATTAGAGTATCGGTCGA”, the binding signal came out at 2.02 log2 normalized intensity.

For the sequence “ACAGCTAGTCTAGACTTTGCTTTCTTGGAGGCCTAGGGAGATTAGAGTATCGGTCGA”, the binding signal was determined as 1.24 log2 normalized intensity.

With “GCCAGGACAAAGGTCCTGTGGCCTGGGGAGGCCTAGGGAGATTAGAGTATCGGTCGA”, the binding signal was 0.557 log2 normalized intensity.

In the case of “GGGGGCAAGGTACACCATCTATGAGCTCAAGCCTAGGGAGATTAGAGTATCGGTCGA”, the binding signal turned out to be 1.28 log2 normalized intensity.

Turning to “CTCTCCCTCCTCTCTGAGCAGTCAAACTGGGCCTAGGGAGATTAGAGTATCGGTCGA”, the binding signal is 1.96 log2 normalized intensity.

“GTACCTTGACCTTCTCTGTTAACCCTTTGCGCCTAGGGAGATTAGAGTATCGGTCGA”: the binding signal is 3.76 log2 normalized intensity.

For “AGCCCCACAGAGCAAAGGTCATGCATAGAAGCCTAGGGAGATTAGAGTATCGGTCGA”, the binding signal came to 4.52 log2 normalized intensity.

For the sequence “TGGACATTGGCCCTTTGACCTTTAATCAAGGCCTAGGGAGATTAGAGTATCGGTCGA”, the binding signal was 6.47 log2 normalized intensity.

Take “CTATTGCAGTAACGGCAGGGTTGTGCAGGAGCCTAGGGAGATTAGAGTATCGGTCGA”: the binding signal came to 0.453 log2 normalized intensity.

Consider “GGGGAAATGACCTTTGTCCAGCTGTGCCGAGCCTAGGGAGATTAGAGTATCGGTCGA”, for which the binding signal was 6.11 log2 normalized intensity.

As for “TTTGAAGCAAAGCCTTTGAGCAGATGGAAGGCCTAGGGAGATTAGAGTATCGGTCGA”, the binding signal was 0.0298 log2 normalized intensity.

In the case of “ATGTCTCCAGAAACCAACCTTTGATCATTCGCCTAGGGAGATTAGAGTATCGGTCGA”, the binding signal came out at 4.87 log2 normalized intensity.

On to “GAGAAAAAGTCAACACTTAGGGTGGATACTGCCTAGGGAGATTAGAGTATCGGTCGA”, for which the binding signal turned out to be -0.81 log2 normalized intensity.

“ACTACCTCTTTAGGCTGGACTCTGACCCATGCCTAGGGAGATTAGAGTATCGGTCGA”: the binding signal is 6.75 log2 normalized intensity.

For “CTTCTGCCCCCGCAGACCCAGTCTTAGGGAGCCTAGGGAGATTAGAGTATCGGTCGA”, the binding signal was found to be 4.14 log2 normalized intensity.

For the sequence “TTCATCCCCACCCCCACTGCCTGACCCCAAGCCTAGGGAGATTAGAGTATCGGTCGA”, the binding signal stood at 7.59 log2 normalized intensity.

Take “TCTGTGTGTATGTGTGTGTACACATTGATAGCCTAGGGAGATTAGAGTATCGGTCGA”: the binding signal was 2.42 log2 normalized intensity.

Turning to “CTATCTGCCTGCAGGAGAGAGCAAAGTCCAGCCTAGGGAGATTAGAGTATCGGTCGA”, the binding signal was found to be 7.16 log2 normalized intensity.

As for “GCTCAGCTGGTTGCCCCTTTGACCCTCGGGGCCTAGGGAGATTAGAGTATCGGTCGA”, the binding signal was determined as 6.11 log2 normalized intensity.

Turning to “CACTGGGCTGATGACCTTTGACTGAGATGGGCCTAGGGAGATTAGAGTATCGGTCGA”, the binding signal stood at 5.32 log2 normalized intensity.

On to “GCTGTGTCCCACAGGGAAAGTATGGGTCAGGCCTAGGGAGATTAGAGTATCGGTCGA”, for which the binding signal stood at 1.12 log2 normalized intensity.

Turning to “TTTGCAACCTTTGATAACCTACAACCTTCTGCCTAGGGAGATTAGAGTATCGGTCGA”, the binding signal stood at 0.304 log2 normalized intensity.

Consider “TGCCCCTTCACATATTTTGAAAGAAAGAGAGCCTAGGGAGATTAGAGTATCGGTCGA”, for which the binding signal amounted to 1.68 log2 normalized intensity.

Regarding “CACAAGCTGGGTCAACATCAGCCCTCCTAGGCCTAGGGAGATTAGAGTATCGGTCGA”, the binding signal was 1.49 log2 normalized intensity.

As to “TCCTTTGGATCATGTGTCTGAGCAAGTTTCGCCTAGGGAGATTAGAGTATCGGTCGA”, the binding signal was determined as 2.08 log2 normalized intensity.

Regarding “ATCTAGGTGAGGGATGAGGACTTTGATCAGGCCTAGGGAGATTAGAGTATCGGTCGA”, the binding signal was 6.01 log2 normalized intensity.

With “CTAGGCTCCAGGGCACTGCCCTTTGGAACCGCCTAGGGAGATTAGAGTATCGGTCGA”, the binding signal is 6.71 log2 normalized intensity.

Consider “GGTGTTAAAATAACGACCTTTGGGCTAAAAGCCTAGGGAGATTAGAGTATCGGTCGA”, for which the binding signal is 3.81 log2 normalized intensity.

In the case of “GGTCAGCAATGTGGACTTTGTCCTGTGGGCGCCTAGGGAGATTAGAGTATCGGTCGA”, the binding signal came to 7.77 log2 normalized intensity.

For the sequence “TCATGTTCAATATACAGTTGGTATTTAGTAGCCTAGGGAGATTAGAGTATCGGTCGA”, the binding signal is 1.83 log2 normalized intensity.

Turning to “GTCTGATCTTCCTGAGGAGAGCAAAGATCAGCCTAGGGAGATTAGAGTATCGGTCGA”, the binding signal turned out to be 2.54 log2 normalized intensity.

As to “CACCCAGAACTTTGACCGTTTGATTATTTGGCCTAGGGAGATTAGAGTATCGGTCGA”, the binding signal was 2.56 log2 normalized intensity.

Take “GTGGTCCTAAGACTGACCTTTGATCATTTGGCCTAGGGAGATTAGAGTATCGGTCGA”: the binding signal is 8.56 log2 normalized intensity.

On to “AGTACCTCTCAAAAATCTCACTCACCCTAAGCCTAGGGAGATTAGAGTATCGGTCGA”, for which the binding signal was -0.279 log2 normalized intensity.

“ACCCCACGGAGCTGCCTCACATGAGCTAGAGCCTAGGGAGATTAGAGTATCGGTCGA”: the binding signal was determined as -0.873 log2 normalized intensity.

As to “TCAGCACTGAGAGATTACATTTGACTGAGGGCCTAGGGAGATTAGAGTATCGGTCGA”, the binding signal is -0.895 log2 normalized intensity.

Regarding “CTCTCTTTCTTCCCCCACTCCAAGTTCCTTGCCTAGGGAGATTAGAGTATCGGTCGA”, the binding signal stood at 4.22 log2 normalized intensity.
